Source: PubChem (The Scripps Research Institute Molecular Screening Center)
The list is not random: actives were taken first. Their share in the collection is about 3.4%.
GPR151 ag: activators of human GPR151 | activation, % at 11.2 µM | Q8TDV0 | PathHunter beta-arrestin GPR151 cells, luminescence | actives 1% (n = 650,000); in the data active means activation above about 4.9%;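 further: 0% = median of compound wells and 100% = cells with positive control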
MITF inh: human MITF inhibition, primary screen; O75030; AlphaScreen MITF homodimerization, bead proximity signal; inhibition, % at 2.6 µM; actives 0.91% (n = 650,000); in the data active means inhibition above about 50%;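 further: 0% = vehicle wells with protein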
Target sequence (O75030 whole entry, looked up): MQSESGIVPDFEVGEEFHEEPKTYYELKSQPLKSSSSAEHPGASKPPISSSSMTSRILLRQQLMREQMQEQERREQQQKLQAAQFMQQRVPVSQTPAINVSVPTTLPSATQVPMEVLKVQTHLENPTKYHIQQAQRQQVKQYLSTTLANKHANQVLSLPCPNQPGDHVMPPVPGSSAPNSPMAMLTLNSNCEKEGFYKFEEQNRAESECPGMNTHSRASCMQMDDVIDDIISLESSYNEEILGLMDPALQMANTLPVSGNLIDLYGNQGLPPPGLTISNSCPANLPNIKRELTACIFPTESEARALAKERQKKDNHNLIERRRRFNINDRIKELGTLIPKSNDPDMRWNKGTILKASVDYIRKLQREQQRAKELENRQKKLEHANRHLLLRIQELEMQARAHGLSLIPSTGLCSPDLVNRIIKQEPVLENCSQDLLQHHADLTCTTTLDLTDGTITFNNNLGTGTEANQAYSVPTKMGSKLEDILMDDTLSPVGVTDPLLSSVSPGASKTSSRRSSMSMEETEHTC
TEAD-YAP block: TEAD-YAP interaction inhibition | HEK-TIYL cells, TEAD-Gal4/YAP UAS-luciferase luminescence | inhibition, % at 9.12 µM | actives 1.4% (n = 640,000) | AID 1259422; in the data active means inhibition above about 32%;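 further: 0% = median of test compound wells and 100% = reference inhibitor wells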
FBW7 activator: activators of human E3 ligase FBW7. AlphaScreen FBW7–phospho-cyclin E peptide binding, activator screen. normalized activity (activation), % at 26.1 µM. actives 0.13% (n = 650,000); in the data active means normalized activity above about 1.9%;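 further: purified mutant Fbw7 with reduced substrate affinity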
GPR151 conf act: confirmation of human GPR151 activators; shares compounds with GPR151 ag; GPR151 PathHunter beta-arrestin cells, luminescence, 90 min; % of EA-reagent control over plate median; activation, % at 11.2 µM; 6,700 tested, under 10 active; AID 1508609;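 active means mean percent activation across replicates above the confirmation screen cutoff of 4.91%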
GPR119 ag: counter-screen for GPR151 activators: effect on human GPR119; GPR119 PathHunter beta-arrestin cells, luminescence, 90 min; 0 = compound-well median, 100 = enzyme-acceptor control; actives 0.3% (n = 6,700); AID 1508611; activation, % at 11.2 µM; shares compounds with GPR151 ag;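 active means mean percent activation in the counterscreen above 29.09%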;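 further: counterscreen on off-target GPR119 to flag nonselective hits from the GPR151 activator screen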
The depositor's hits bear a star; x = not tested or not shown.

SMILES	GPR151 ag	MITF inh	TEAD-YAP block	FBW7 activator	GPR151 conf act	GPR119 ag
CCOc1ccccc1CN1CCN(Cc2cccc(F)c2)CC1CCO (centres undefined)	5.4*	-11	-9	0	-1	-13
Clc1ccc(N2CCN(Cc3ccco3)CC2)cc1	5.0*	26	1	1	0	7
Cc1nc2c(-c3ccccc3)c(C)nn2c(C)c1CCC(=O)NCCN1CCOCC1	7.6*	-4	1	0	-1	-7
COc1ccccc1-n1c(C)cc(/C=C2/C(=N)N3C=C(C)SC3=NC2=O)c1C	1	15	5	0	x	x
COc1ccccc1C1(NC(=O)CCn2cccn2)CCCC1	2	15	5	0	x	x
N#C/C(=C/c1ccccc1[N+](=O)[O-])c1ccc2c(c1)OCO2	5.7*	6	-8	0	0	-13
CC1(C)CC2CC(C)(CN2C(=O)COC(=O)c2ccccc2Cl)C1 (centres undefined)	0	-8	6	0	x	x
CC(C)C[C@H]1NC(=O)[C@@H]2C[C@H](NCc3cc4ccccc4s3)CN2C1=O	1	12	13	0	x	x
O=C(NCc1ccccn1)c1cc2c(ccc3ccccc32)oc1=O	12*	9	-11	0	-1	1
COc1ccccc1CCNC(=O)[C@@H]1C[C@H](n2cnnn2)CN1CC1CCCCC1	-2	8	8	0	x	x
COc1oc(-c2ccc(C)cc2)nc1C(F)(F)F	-1	10	14	2	x	x
Cc1ccc(C)c(N2CCN(C(=O)CCc3nc(-c4ccccc4F)no3)CC2)c1	5.5*	-2	-3	0	1	9
O=C(O)c1ccc(-n2ccnc2)c([N+](=O)[O-])c1	2	5	-4	0	x	x
CCN(CC)S(=O)(=O)c1cc(C(=O)Nc2ccc(Br)cc2)ccc1Br	0	15	-20	0	x	x
CS(=O)(=O)c1ccc2c(c1)SC1=NC(C(F)(F)F)(C(F)(F)F)NC(=O)N12	0	1	0	0	x	x
CCc1cc2c(SCC(=O)c3ccccc3)ncnc2s1	-1	6	-45	0	x	x
COc1ccccc1NC(=O)[C@H]1O[C@@H]2OC(C)(C)O[C@@H]2[C@H]2OC(C)(C)O[C@H]21	6.9*	-5	8	0	2	10
CCOc1ccccc1/C=C1\SC(=S)N(Cc2cccnc2)C1=O	-1	0	3	0	x	x
CCCCCCCCCCCCCCCC(=O)SCCOP(=O)(O)OCC[N+](C)(C)C	5.4*	-2	x	x	2	15
COc1cccc(-n2nc(C(=O)Nc3cc(C)c(Cl)cc3OC)c3ccccc3c2=O)c1	-1	6	-2	0	x	x
Cc1ccc(NC(=O)/C=C\C(=O)O)cc1	0	-1	-3	0	x	x
COc1ccc(-n2cc(-c3ccc(Cl)cc3)[n+]3c2SCCC3)cc1	-1	-1	26	0	x	x
COc1ccc(C(=O)OCc2cc(=O)n3cc(Br)ccc3n2)cc1[N+](=O)[O-]	-1	6	-4	0	x	x
CNC(=O)c1cc(N2CCOCC2)ccc1Nc1cc(Nc2ccc3c(c2)CC(=O)N3)ncc1C(F)(F)F	-1	-11	18	0	x	x
COc1ccc(-c2[nH]nc3c2C(c2c[nH]c4ccccc24)C(C#N)=C(N)O3)cc1OC (centres undefined)	6.4*	29	21	0	1	3
SMILES	GPR151 ag	MITF inh	TEAD-YAP block	FBW7 activator	GPR151 conf act	GPR119 ag
CCC(C)c1ccc(NC(=O)CN(C)CC(=O)Nc2cccc(OC)c2)cc1 (centres undefined)	6.1*	33	-1	0	1	-3
CCCOc1ccc(-c2ccc(C(=O)O)cc2)cc1	6.3*	8	-23	0	0	2
CC[C@@H](Cn1nc(-c2ccc(F)c(F)c2)ccc1=O)NC(=O)Cn1cnc2ccccc21	0	10	-1	0	x	x
CC1(C)CC(=O)C(C=Nc2ccc(NC3=C(C#N)C(=O)CC(C)(C)C3)cc2)=C(O)C1	7.1*	16	-1	0	1	-2
CC(/C=C1N=C(/C=C/c2ccc(C)cc2)OC\1=O)=C\c1ccccc1	1	-1	-6	1	x	x
O=C/C(=C\Nn1cnnc1)c1nc2ccccc2o1	15*	13	2	0	0	-7
O=C(Cn1nc2oc3ccccc3n2c1=O)NC1CCCC1	7.8*	-4	2	0	0	9
CCOC(=O)c1ccc(NC(=O)c2cccc(OCC)c2)cc1	-2	-5	-18	0	x	x
Cc1cc(F)ccc1NC(=O)CCc1c(C)nc2nc(CN)nn2c1C	2	-2	4	-1	x	x
COC(=O)c1ccc(Nc2c(-c3ccc4c(c3)OCC(=O)N4)c(=O)c2=O)cc1	-1	-3	14	0	x	x
Cc1ccsc1CN1CCC2(CC1)CC2C(=O)N(C)Cc1cscn1 (centres undefined)	5.2*	-1	1	0	0	-1
O=C1NC(c2ccc(Cl)cc2Cl)Oc2ccccc21 (centres undefined)	8.9*	12	3	0	2	-1
COC(=O)/C=C1\S/C(=N\N=C\c2ccc3c(c2)OCO3)NC1=O	-1	-1	-2	0	x	x
Cn1cc(-c2nc(Nc3ccc(-n4cnc(N5CCOCC5)n4)cc3)ncc2F)cn1	-1	-4	22	0	x	x
Cc1ccc(NC(=O)c2cc(S(=O)(=O)N3CCCCC3)ccc2F)cc1Cl	0	7	-9	1	x	x
CCOC(=O)c1c(C)c(C(=O)NCCC(C)C)c(C)n1C	12*	-3	4	0	1	4
CSC1=NSC2=NC(=O)/C(=C\c3ccc([N+](=O)[O-])cc3)C(=N)N12	11*	5	-43	0	2	1
COc1ccc(-c2noc(N3CCC(C(=O)O)CC3)n2)cc1	1	-2	-2	0	x	x
COc1cc(C=Nc2ccc(C)c(F)c2)ccc1OC(C)=O	34*	-9	4	0	0	-11
O=C(NCCc1ccccc1)C1CCC(Cn2c(SCc3ccc(F)cc3Cl)nc3ccccc3c2=O)CC1 (centres undefined)	2	4	-11	0	x	x
C#CCN(Cc1ccco1)C(=O)CC1(c2ccccc2F)CC(=O)N(CCOC)C1=O (centres undefined)	6.7*	11	-1	0	0	-1
O=C(CN1CCC(O)CC1)N1c2ccccc2Sc2ccc(C(F)(F)F)cc21	8.4*	-3	-16	0	-1	-8
